{"source": "PubChem BioAssay AID1851", "about": "(National Center for Advancing Translational Sciences (NCATS), 2009)", "note": "Hit rate of the full screen: of about 16,000 compounds, about 2,600 (16%) were called active. Not shown: some 20% with an inconclusive outcome. The call rests on the fitted dose curve; in most records, active means well fitted curve in the direction sought with a large enough effect; inconclusive means small, poorly fitted or top-dose-only effect, or effect the other way; inactive means no such curve, though single readings can be large or run the other way. Only a sample is shown. Some structures have more than one record in an assay (separate samples or runs), and their calls can disagree. On the % scale 0 is the no-effect control and ±100 the full control effect.", "data": [{"target": "Cytochrome P450 2D6 (Homo sapiens) (UniProt P10635)", "sequence (P10635 whole entry, looked up)": "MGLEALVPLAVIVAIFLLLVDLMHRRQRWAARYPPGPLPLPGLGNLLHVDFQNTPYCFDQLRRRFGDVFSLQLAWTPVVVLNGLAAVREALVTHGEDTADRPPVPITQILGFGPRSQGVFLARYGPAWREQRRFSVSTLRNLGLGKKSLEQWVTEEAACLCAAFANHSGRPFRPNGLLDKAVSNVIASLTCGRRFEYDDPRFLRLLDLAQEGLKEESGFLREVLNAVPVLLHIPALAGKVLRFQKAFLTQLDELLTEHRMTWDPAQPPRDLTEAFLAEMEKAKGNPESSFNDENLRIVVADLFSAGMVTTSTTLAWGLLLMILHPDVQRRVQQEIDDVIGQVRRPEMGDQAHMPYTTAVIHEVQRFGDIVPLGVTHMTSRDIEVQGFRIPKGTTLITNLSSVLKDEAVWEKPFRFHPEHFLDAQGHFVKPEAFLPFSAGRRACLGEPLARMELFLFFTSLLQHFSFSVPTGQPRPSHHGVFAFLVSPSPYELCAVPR", "experiment": "Cytochrome panel assay with activity outcomes", "conditions": "recombinant CYP, pro-luciferin dealkylation, luminescence, p450-cyp2d6; series mostly up to 57.1 µM", "values": [{"smiles": "c1ccc2sc(NC3=NCN(C4CCCCCC4)CN3)nc2c1", "AC50": "1 µM (active)"}, {"smiles": "O=C(Nc1ccccc1)N1CC[C@@]2(CCCN(C(=O)c3cnccn3)C2)C1", "AC50": "inactive"}, {"smiles": "Cc1nc(SCC(=O)Nc2c(C)n(C)n(-c3ccccc3)c2=O)nc(C)c1C", "AC50": "inactive"}, {"smiles": "COC(=O)C(C)(C(=O)OC)c1ccc([N+](=O)[O-])cn1", "AC50": "inactive"}, {"smiles": "COc1ccccc1NC(=O)Nc1nc(-c2cccnc2)nc2ccccc12", "AC50": "inactive"}, {"smiles": "CCOC(=O)CSc1nc2ccccc2c(=O)n1CC1CCC(C(=O)NCc2ccco2)CC1", "note": "(centres undefined)", "AC50": "inactive"}, {"smiles": "COc1cc2c3cc1Oc1c(OC)c(OC)cc4c1[C@@H](Cc1ccc(O)c(c1)Oc1ccc(cc1)C[C@@H]3N(C)CC2)CN(C)C4", "activity, negative = inhibition": "2.38% [at 11.4 µM] (inactive)"}, {"smiles": "N=C(N)N1CCc2ccccc2C1", "AC50": "inactive"}, {"smiles": "CCCC1(C(=O)OC)C=C2C(=C(C(C)C)C(=O)C2C)CN1", "note": "(centres undefined)", "AC50": "inactive"}, {"smiles": "CCN(C1CCCCC1)S(=O)(=O)c1ccc(S(=O)(=O)NCc2ccncc2)cc1", "AC50": "7.94 µM (active)"}, {"smiles": "CCCCN(C(=S)Nc1ccccc1)C1CCS(=O)(=O)C1", "note": "(centres undefined)", "AC50": "inactive"}, {"smiles": "CCCCCCc1c(C[C@H](N)C(=O)O)o[nH]c1=O", "AC50": "inactive"}, {"smiles": "COc1cccc([C@H]2Oc3ccc(OC)cc3/C(=N\\O[C@@H]3O[C@H](COC(C)=O)[C@H](OC(C)=O)[C@H](OC(C)=O)[C@H]3OC(C)=O)[C@@H]2O)c1", "AC50": "3.16 µM (active)"}, {"smiles": "O=C(CSc1nnc(Cn2nnc3ccccc32)o1)Nc1cccc(Cl)c1", "AC50": "12.6 µM (active)"}, {"smiles": "O=C(NC(NCc1ccccc1)C(Cl)(Cl)Cl)c1cccnc1", "note": "(centres undefined)", "AC50": "inactive"}, {"smiles": "COc1cc(/C=C(/NC(=O)c2ccccc2Cl)C(=O)O)cc(OC)c1OC", "AC50": "inactive"}, {"smiles": "CC(=O)Nc1ccc(S(=O)(=O)NCC2CCC(C(=O)NCCC(C)C)CC2)cc1", "note": "(centres undefined)", "AC50": "inactive"}, {"smiles": "COc1ccc(-n2c(=O)c(-c3cccs3)nc3cnc(N4CCNCC4)nc32)cc1", "AC50": "inactive"}, {"smiles": "COc1ccc(-c2nc3cnc(OC)nc3n(C)c2=O)cc1", "AC50": "inactive"}, {"smiles": "O=C(CN1C(=O)NC2(CCCCCC2)C1=O)N1CCN(S(=O)(=O)c2ccc(Cl)cc2)CC1", "AC50": "inactive"}, {"smiles": "COc1ccc(NC(C)=O)cc1NC(=O)CN1CCN(CC(=O)Nc2ccccc2Cl)CC1", "AC50": "inactive"}, {"smiles": "Clc1ccccc1-c1ccc2ncnc(N3CCNCC3)c2c1", "AC50": "inactive"}, {"smiles": "CCOc1cc2c(C)cc(=O)oc2cc1Cl", "AC50": "inactive"}, {"smiles": "O=C(/C(=C/c1ccc(Cl)cc1)c1nc2ccccc2[nH]1)c1ccccc1", "AC50": "inactive"}, {"smiles": "CC(C)(C)c1ccc(COC(=O)CNC(=O)CNC(=O)Cc2ccccc2)cc1", "AC50": "inactive"}, {"smiles": "O=C(NCCNc1ccc([N+](=O)[O-])cc1)c1ccccc1Br", "AC50": "11.2 µM (active)"}, {"smiles": "COc1cccc(-c2cc(NCc3ccc(OC)cc3OC)ncn2)c1", "AC50": "12.6 µM (active)"}, {"smiles": "O=c1[nH]c(=S)c2[nH]c(=O)n(-c3ccccc3)c2[nH]1", "activity, negative = inhibition": "7.71% [at 11.4 µM] (inactive)"}, {"smiles": "O=C(/C=C\\c1ccccc1)c1ccccc1O", "activity, negative = inhibition": "-5.64% [at 11.4 µM] (inactive)"}, {"smiles": "COc1ccc([N+](=O)[O-])cc1N(CC(O)CN(CC(C)C)CC(C)C)S(=O)(=O)c1ccccc1", "note": "(centres undefined)", "AC50": "0.398 µM (active)"}, {"smiles": "Cc1cnc(CNc2cc(-c3ccoc3)ncn2)cn1", "AC50": "inactive"}, {"smiles": "CCc1cccc(CC)c1NC(=O)CN(CC(=O)O)CC(=O)O", "activity, negative = inhibition": "11% [at 25.6 µM] (inactive)"}, {"smiles": "NCCCC(=O)O", "AC50": "inactive"}, {"smiles": "Nc1c2c(nc3ccccc13)CCCC2", "AC50": "5.01 µM (active) and inactive"}, {"smiles": "Cc1ccc(C)c(N(CC(=O)NC2CCCC2)C(=O)c2cc3cc4cccc(C)c4nc3s2)c1", "AC50": "inactive"}, {"smiles": "N[C@@H](C(=O)O)c1ccc(C(=O)O)cc1", "AC50": "inactive"}, {"smiles": "COc1cc(Br)c(C(C)NC(=O)c2cccc(Br)c2)cc1OC", "note": "(centres undefined)", "AC50": "inactive"}, {"smiles": "CCN1C(=O)[C@H]2[C@H]3[C@H](O)[C@H](O)C/C(=N/OCC(C)C)[C@H]3CC[C@@H]2C1=O", "activity, negative = inhibition": "-6.52% [at 11.4 µM] (inactive)"}, {"smiles": "CCCCn1cnc2c(c(CC#N)nn2-c2ccccc2)c1=N", "AC50": "0.398 µM (active)"}, {"smiles": "CCN(CC)c1ccc(N2C(=O)/C(=C\\c3cccnc3)SC2=S)cc1", "AC50": "inactive"}, {"smiles": "COC(=O)N1CCC2(CC1)CCN(c1ccccc1)CC2", "AC50": "inactive"}, {"smiles": "O=C(c1ccccc1NS(=O)(=O)c1cccc([N+](=O)[O-])c1)N1CCOCC1", "AC50": "inactive"}, {"smiles": "Cc1c(NC(=O)CCCOc2ccccc2)cccc1[N+](=O)[O-]", "AC50": "1.58 µM (active)"}, {"smiles": "CCNc1ncc2nc(-c3cn(C)c4ccccc34)c(=O)n(CCC#N)c2n1", "AC50": "3.98 µM (active)"}, {"smiles": "O=C1CN(C(=O)c2ccc(Br)o2)C(c2ccc(F)cc2)c2cc(Cl)ccc2N1", "note": "(centres undefined)", "AC50": "inactive"}, {"smiles": "CCOc1cc(C)ccc1OCc1nnc(SCC(=O)c2cccc([N+](=O)[O-])c2)n1C", "AC50": "inactive"}, {"smiles": "CCn1c(CC(=O)Nc2ccc(C)cc2)nnc1SCC(=O)NCCc1ccccc1", "AC50": "inactive"}, {"smiles": "COC(=O)[C@@]1(Cc2ccc(F)cc2)[C@H]2c3cc(C(=O)N4CCCC4)n(Cc4ccc(OC(F)(F)F)cc4)c3C[C@H]2CN1C(=O)c1ccccc1", "AC50": "inactive"}, {"smiles": "CCOc1ccc(NC(=S)N(Cc2ccc(N(C)C)cc2)Cc2ccco2)cc1", "AC50": "8.91 µM (active)"}, {"smiles": "COc1ccc(C(=O)NC2(C(F)(F)F)C(=O)Nc3c2c(=O)[nH]c(=O)n3CCc2ccc(OC)c(OC)c2)cc1", "note": "(centres undefined)", "AC50": "inactive"}, {"smiles": "CC(C)(C)c1ccc(OCC(=O)N/N=C/c2cc(Br)ccc2OC(=O)c2ccco2)cc1", "AC50": "inactive"}, {"smiles": "CCCCCCCC/C=C\\CCCCCCCC(=O)NCc1ccc(O)c(OC)c1", "AC50": "3.16 µM (active)"}, {"smiles": "Nc1nc(-c2cccc([N+](=O)[O-])c2)cc(-c2cc(-c3cccc([N+](=O)[O-])c3)nc(N)n2)n1", "activity, negative = inhibition": "-5.72% [at 11.4 µM] (inactive)"}, {"smiles": "COc1cc(OC)c2c(c1Cl)O[C@@]1(C2=O)[C@H](C)CC(=O)C[C@@H]1OC", "AC50": "inactive"}, {"smiles": "Cc1cc2c(cc1C)NC(c1nc3ccccc3[nH]1)C1=C(CC(C)(C)CC1=O)N2", "note": "(centres undefined)", "AC50": "inactive"}, {"smiles": "CCCCC(=O)NNC(=S)NC(=O)c1cccc([N+](=O)[O-])c1", "AC50": "inactive"}, {"smiles": "COc1c(/C=N/Nc2ccc([N+](=O)[O-])cc2[N+](=O)[O-])c(C)nn1-c1ccccc1", "AC50": "inactive"}, {"smiles": "NNC(=O)CNc1cccc(Br)c1", "activity, negative = inhibition": "-9.21% [at 11.4 µM] (inactive)"}, {"smiles": "COc1cccc(Nc2ncc3nc(CCc4ccccc4)c(=O)n(Cc4cccs4)c3n2)c1", "AC50": "inactive"}, {"smiles": "Cn1c(C(N)=O)cnc1Sc1ncc(C(F)(F)F)cc1Cl", "AC50": "inactive"}, {"smiles": "Nc1nc2c(c(=O)[nH]1)N(C=O)[C@H](CNc1ccc(C(=O)N[C@@H](CCC(=O)O)C(=O)O)cc1)CN2", "AC50": "inactive"}, {"smiles": "C=C1CCO[C@@]2([C@H](O)[C@@](C)(O)CO)NC(=O)[C@]1(O)NC2=O", "activity, negative = inhibition": "9.37% [at 11.4 µM] (inactive)"}, {"smiles": "Cc1noc(C)c1-c1cncnc1NCc1ccccc1", "AC50": "inactive"}, {"smiles": "CN(C)c1ncc2nc(-c3ccccc3)c(=O)n(CCc3ccccc3)c2n1", "AC50": "inactive"}, {"smiles": "N#CCCn1c(=O)c(CCc2ccccc2)nc2cnc(OCc3ccccc3)nc21", "AC50": "inactive"}, {"smiles": "COc1cccc(Cn2c(=O)c(-c3cccs3)nc3cnc(N(C)C)nc32)c1", "AC50": "inactive"}, {"smiles": "CC(C)(C)OC(=O)[C@H]([C@@H]1N[C@@H](C(=O)O)C(C)(C)S1)N1C(=O)c2ccccc2C1=O", "activity, negative = inhibition": "13.9% [at 11.4 µM] (inactive)"}, {"smiles": "O=C(O)CN(CCN(CC(=O)O)CC(=O)O)CCN(CC(=O)O)CC(=O)O", "AC50": "inactive"}, {"smiles": "CNc1nc(C)cc(C)c1S(=O)(=O)c1ccc(Cl)cc1", "AC50": "inactive"}, {"smiles": "COc1ccc(C(C(=O)NC2CCCCC2)N(C(=O)CCCC(=O)Nc2ccccn2)c2ccc3c(c2)OCCO3)cc1", "note": "(centres undefined)", "AC50": "inactive"}, {"smiles": "Cc1sc(NC(=O)/C=C/c2ccc(C(C)C)cc2)c(C#N)c1C", "AC50": "inactive"}, {"smiles": "Cc1cc(C)c(NC(=O)CSc2nnc(Cc3cccn3C)n2-c2ccc(F)cc2)c(C)c1", "AC50": "inactive"}, {"smiles": "O=C(CCc1ccccc1)NNC(=S)NC(=O)c1ccccc1", "AC50": "inactive"}, {"smiles": "O=C(CN1C(=O)c2cccc3cccc(c23)C1=O)N1CCCCCC1", "AC50": "inactive"}, {"smiles": "Cc1ccc(C(=O)NC(=S)NCC2CCCO2)cc1", "note": "(centres undefined)", "AC50": "inactive"}, {"smiles": "O=C(Nc1cccc(Cl)c1Cl)c1snnc1-c1ccccc1", "AC50": "10 µM (active)"}, {"smiles": "COc1ccc(CNC(=O)C(c2ccc(C)cc2)N(Cc2cccs2)C(=O)c2ccc3c(c2)OCCO3)cc1", "note": "(centres undefined)", "AC50": "inactive"}, {"smiles": "NCCCCCCNS(=O)(=O)c1cccc2ccccc12", "AC50": "inactive"}, {"smiles": "FC(F)(F)c1ccccc1-c1nccc(NCc2cccs2)n1", "AC50": "25.1 µM (active)"}, {"smiles": "COc1cccc(-c2cncnc2-n2ccnc2)c1", "AC50": "12.6 µM (active)"}, {"smiles": "CC(C)CCn1nnnc1C(c1ccc(F)cc1)N1CCN(C(=O)c2ccco2)CC1", "note": "(centres undefined)", "AC50": "14.1 µM (active)"}, {"smiles": "CCOC(=O)C1=NNC2(c3ccc(Cl)cc3)C(=O)N(c3cc(C)cc(C)c3)C(=O)C12", "note": "(centres undefined)", "AC50": "inactive"}, {"smiles": "Cc1nnc(SCC2=C(C(=O)O)N3C(=O)[C@@H](NC(=O)Cn4cnnn4)[C@@H]3SC2)s1", "AC50": "inactive"}, {"smiles": "COc1ccc(NC(=O)N2CC[C@@]3(CCCN(C(=O)c4cccn4C)C3)C2)cc1", "AC50": "inactive"}, {"smiles": "CCNc1ncc2nc(-c3ccc(OC)cc3)c(=O)n(CCOC)c2n1", "AC50": "inactive"}, {"smiles": "Cc1ccc(C2CC2C(=O)NN)cc1", "note": "(centres undefined)", "AC50": "inactive"}, {"smiles": "COc1ccccc1CNc1nc(-c2ccccc2CN(C)C)nc2ccccc12", "AC50": "10 µM (active)"}, {"smiles": "CN(c1ccc(C(=O)NC2CC3CCC2C3)cc1)S(C)(=O)=O", "note": "(centres undefined)", "AC50": "inactive"}, {"smiles": "O=C(Oc1ccc(C(=S)N2CCOCC2)cc1Br)c1cc(Cl)ccc1Cl", "AC50": "inactive"}, {"smiles": "CC1(C)Cc2ccccc2C(NNC(=O)c2ccncc2)=N1", "AC50": "7.94 µM (active)"}, {"smiles": "CCC(C)(C)n1nnnc1C(c1cc2cc3c(cc2[nH]c1=O)OCO3)N1CCCCC1", "note": "(centres undefined)", "AC50": "inactive"}, {"smiles": "CC(C)Oc1ccc(C2CC(=O)NC3=C2C(=O)CCC3)cc1", "note": "(centres undefined)", "AC50": "inactive"}, {"smiles": "CC(=O)OC[C@@H]1O[C@H](CCO/N=C(\\C)CCN2CCCc3nc(C)c(C)cc32)C=C[C@@H]1OC(C)=O", "activity, negative = inhibition": "-15.6% [at 11.4 µM] (inactive)"}, {"smiles": "Clc1ccc(COn2c(-c3ccccc3)nc3ccccc32)cc1", "AC50": "15.8 µM (active)"}]}]}
